Reference: PubChem BioAssay (Tox21)
Where “and” joins values, the source holds several entries; their conditions need not be identical. Equal entries are not always repeated. Results filed as inconclusive are left out. Where a call stands in place of a potency, no number is given. Some compounds were tested as several samples or in several runs, with calls that do not always agree. Calls of active or inactive are those of the source. Unless noted, the call rests on the fitted dose curve.

What was measured:
[1] = Nuclear factor erythroid 2-related factor 2/antioxidant responsive element (Nrf2/ARE) small molecule agonists: qHTS cell viability counter screen in human keratinocytes (AID 1919968; active means well fitted curve in the direction sought with a large enough effect in the repeat runs; an effect the other way counts as inactive or inconclusive; further: nearly all actives have a fitted effect of over 55% in size; further: potency means the concentration at half of the fitted maximal effect)
In short: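 KeratinoSens HaCaT cells, 1,500/well, preincubated 5 h, then exposed to compounds in DMSO for 23 h at 37 C/5% CO2. Viability read as CellTiter-Fluor fluorescence after 1 h, in the same wells as the ARE-luciferase read.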

[2] = Nuclear factor erythroid 2-related factor 2/antioxidant responsive element (Nrf2/ARE) small molecule agonists: luciferase reporter gene qHTS assay in human keratinocytes (AID 1919969); further: nearly all actives have a fitted effect of over 35% in size; further: potency means the concentration at half of the fitted maximal effect
[3] = target: Gonadotropin-releasing hormone receptor (Homo sapiens) (UniProt P30968); test: Human gonadotropin-releasing hormone receptor (GnRHR) small molecule agonists, calcium flux assay in GnRHR-HEK293 cells (AID 1920063); further: nearly all actives have a fitted effect of over 35% in size; further: potency means the concentration at half of the fitted maximal effect
Sequence of Gonadotropin-releasing hormone receptor (Homo sapiens) (P30968 whole entry, looked up): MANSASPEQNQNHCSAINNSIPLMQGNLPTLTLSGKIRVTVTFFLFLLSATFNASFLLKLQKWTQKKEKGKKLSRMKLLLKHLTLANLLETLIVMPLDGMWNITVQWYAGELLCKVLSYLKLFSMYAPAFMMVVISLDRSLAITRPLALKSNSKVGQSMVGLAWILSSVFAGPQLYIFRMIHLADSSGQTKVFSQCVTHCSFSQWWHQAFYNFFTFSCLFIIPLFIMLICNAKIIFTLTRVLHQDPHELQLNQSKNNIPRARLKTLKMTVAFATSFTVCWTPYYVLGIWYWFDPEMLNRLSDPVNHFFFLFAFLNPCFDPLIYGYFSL
In short: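 HEK293 cells stably expressing human GnRHR were dye-loaded for 1 h at 37 C. Compound was added in agonist mode and fluorescence (Ex/Em 480/540) recorded kinetically for 3 min. Fifteen concentrations, triplicates.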

[4] = target: KiSS-1 receptor (Homo sapiens) (UniProt Q969F8); test: Human kisspeptin (KISS1R) small molecule agonists, calcium flux assay in KISS1R-HEK293 cells (AID 1920064; active means well fitted curve in the direction sought with a large enough effect in the repeat runs; an effect the other way counts as inactive or inconclusive)
Sequence of KiSS-1 receptor (Homo sapiens) (Q969F8 whole entry, looked up): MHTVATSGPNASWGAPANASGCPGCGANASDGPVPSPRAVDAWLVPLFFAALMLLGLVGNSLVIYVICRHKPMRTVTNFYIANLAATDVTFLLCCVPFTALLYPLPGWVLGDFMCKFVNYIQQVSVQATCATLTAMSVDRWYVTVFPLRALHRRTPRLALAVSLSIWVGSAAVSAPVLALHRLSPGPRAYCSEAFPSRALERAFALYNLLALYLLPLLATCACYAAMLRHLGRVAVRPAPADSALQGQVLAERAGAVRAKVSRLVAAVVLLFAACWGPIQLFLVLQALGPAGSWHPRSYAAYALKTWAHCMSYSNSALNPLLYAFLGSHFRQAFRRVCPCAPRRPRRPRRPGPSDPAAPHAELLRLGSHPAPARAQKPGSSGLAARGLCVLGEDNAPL
In short: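 HEK293 cells stably expressing human KISS1R were loaded with calcium dye for 1 h at 37 C, then given compound; fluorescence (Ex/Em 480/540) was read kinetically for 3 min. Fifteen concentrations, triplicate.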

[5] = p53 small molecule agonists, cell-based qHTS assay with rat liver microsomes (AID 1963578)
In short: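 Fluorescence from a beta-lactamase reporter under a p53 response element was measured after cells had been incubated 16 h at 37 C with test compound and rat liver microsomes plus NADPH (0.5 mg/mL final each).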

[6] = p53 small molecule agonists, cell-based qHTS assay with human liver microsomes: qHTS cell viability counter screen (AID 1963579); further: nearly all actives have a fitted effect of over 45% in size; further: potency means the concentration at half of the fitted maximal effect
In short: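 Seed p53RE-bla cells at 4,000 per well; incubate 5 h at 37 C; add compound, human liver microsomes and NADPH; incubate 16 h at 37 C; add CellTiter-Glo; after 30 min at room temperature, read luminescence.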

[7] = p53 small molecule agonists, cell-based qHTS assay with rat liver microsomes: qHTS cell viability counter screen (AID 1963580); further: nearly all actives have a fitted effect of over 45% in size; further: potency means the concentration at half of the fitted maximal effect
In short: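 p53RE-bla HCT-116 cells (4,000/well) rested 5 h at 37 C, then given Tox21 compounds in DMSO with rat liver microsomes (0.5 mg/mL final) plus NADPH (0.5 mg/mL final) for 16 h at 37 C. Viability read by CellTiter-Glo luminescence after 30 min at room temperature.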

[8] = p53 small molecule agonists, cell-based qHTS assay: qHTS cell viability counter screen (AID 1963581); further: nearly all actives have a fitted effect of over 45% in size; further: potency means the concentration at half of the fitted maximal effect
In short: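 p53RE-bla HCT-116 cells, compounds added 5 h after plating and incubated 16 h at 37 C. Cytotoxicity measured in the same wells as intracellular ATP by CellTiter-Glo luminescence after 30 min at room temperature.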

[9] = p53 small molecule agonists, cell-based qHTS assay (AID 1963582; active means well fitted activation curve with a large enough effect in the signal ratio in the repeat runs, not every such curve was filed as active; the % refers to the signal ratio)
In short: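 p53RE-bla reporter cells, compounds added in DMSO after 5 h plating, incubated 16 h at 37 C. Beta-lactamase read via 2 h room-temperature LiveBLAzer B/G FRET substrate, fluorescence intensity.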

[10] = target: 5-hydroxytryptamine receptor 2A (Homo sapiens) (UniProt P28223); test: 5-hydroxytryptamine receptor 2A (HTR2A) small molecule agonists, cell-based qHTS assay (AID 1963587); further: nearly all actives have a fitted effect of over 30% in size; further: potency means the concentration at half of the fitted maximal effect
Sequence of 5-hydroxytryptamine receptor 2A (Homo sapiens) (P28223 whole entry, looked up): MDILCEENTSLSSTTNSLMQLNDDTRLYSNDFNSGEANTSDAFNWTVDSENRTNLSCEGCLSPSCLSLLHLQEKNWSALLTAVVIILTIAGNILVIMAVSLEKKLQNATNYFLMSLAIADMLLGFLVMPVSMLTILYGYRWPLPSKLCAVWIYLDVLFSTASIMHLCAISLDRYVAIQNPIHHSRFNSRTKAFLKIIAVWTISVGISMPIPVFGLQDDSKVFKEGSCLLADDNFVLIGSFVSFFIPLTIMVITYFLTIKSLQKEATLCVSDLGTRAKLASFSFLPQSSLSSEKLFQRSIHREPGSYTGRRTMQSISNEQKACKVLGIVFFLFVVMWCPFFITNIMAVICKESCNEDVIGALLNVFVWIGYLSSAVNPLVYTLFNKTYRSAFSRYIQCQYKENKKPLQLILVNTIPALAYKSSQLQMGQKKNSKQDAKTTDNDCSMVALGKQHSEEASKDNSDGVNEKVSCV
In short: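 HTR2A-CHO cells, plated 18 h at 37 C/5% CO2, dye-loaded 1 h at 37 C; compounds in DMSO added by pin tool (agonist mode). Intracellular calcium flux read as kinetic fluorescence on FDSS over 2 min at 1 s intervals.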

[11] = target: Muscarinic acetylcholine receptor M1 (Homo sapiens) (UniProt P11229); test: Cholinergic receptor muscarinic 1 (CHRM1) small molecule antagonists, cell-based qHTS assay (AID 1963588); further: nearly all actives have a fitted effect of over 40% in size
Sequence of Muscarinic acetylcholine receptor M1 (Homo sapiens) (P11229 whole entry, looked up): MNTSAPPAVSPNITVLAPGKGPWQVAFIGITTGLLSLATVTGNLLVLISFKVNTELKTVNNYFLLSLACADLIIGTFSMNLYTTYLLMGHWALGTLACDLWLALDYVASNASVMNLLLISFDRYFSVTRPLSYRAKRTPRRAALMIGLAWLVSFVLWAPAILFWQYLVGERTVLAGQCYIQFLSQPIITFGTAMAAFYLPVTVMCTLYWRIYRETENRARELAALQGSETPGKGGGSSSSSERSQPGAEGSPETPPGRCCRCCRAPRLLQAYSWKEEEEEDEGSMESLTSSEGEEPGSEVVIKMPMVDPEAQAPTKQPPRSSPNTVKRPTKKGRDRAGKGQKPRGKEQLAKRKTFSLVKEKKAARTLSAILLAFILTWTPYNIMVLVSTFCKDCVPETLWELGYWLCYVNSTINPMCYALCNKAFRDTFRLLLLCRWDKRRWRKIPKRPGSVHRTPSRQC
In short: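 CHRM1-CHO calcium-flux assay, antagonist mode. Cells were seeded 18 h, dye-loaded 1 h at 37 C and given compound for 5 min at RT, then acetylcholine was added at 50nM. FDSS fluorescence was read 3 min; 15 concentrations, three runs.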

[12] = target: Muscarinic acetylcholine receptor M1 (Homo sapiens) (UniProt P11229); test: Cholinergic receptor muscarinic 1 (CHRM1) small molecule agonists, cell-based qHTS assay (AID 1963589); further: nearly all actives have a fitted effect of over 35% in size
In short: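 CHO cells stably expressing human CHRM1 were loaded with calcium dye for 1 h at 37 C, then compound was added in agonist mode. Intracellular calcium fluorescence was followed kinetically at 1 s intervals. Fifteen concentrations were tested in three independent runs.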

[13] = cAMP Responsive Elements (CRE) small molecule agonists, cell-based qHTS assay (AID 1963590)
In short: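 CRE-bla HEK 293T cells, 2,000/well in DMEM with 10% dialyzed FBS and 25 mM HEPES, pre-incubated 18 h at 37 C, then exposed to compound 3 h at 37 C. Beta-lactamase reporter read with LiveBLAzer B/G FRET substrate after 2 h at room temperature.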

[14] = cAMP Responsive Elements (CRE) small molecule antagonists, cell-based qHTS assay (AID 1963591; active means well fitted inhibition curve with a large enough effect in the signal ratio in the repeat runs, not every such curve was filed as active; the % refers to the signal ratio)
In short: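 CRE-bla HEK293T cells plated 18 h, then given compound plus NKH477 at 0.25 uM final for 3 h at 37C. Beta-lactamase reporter read with LiveBLAzer B/G FRET substrate after 2 h at room temperature.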

[15] = target: Beta-2 adrenergic receptor (Homo sapiens) (UniProt P07550); test: Adrenergic beta2 receptor (ADRB2) small molecule antagonists, cell-based qHTS assay (AID 1963592); further: series mostly up to about 92 µM; nearly all actives have a fitted effect of over 50% in size
Sequence of Beta-2 adrenergic receptor (Homo sapiens) (P07550 whole entry, looked up): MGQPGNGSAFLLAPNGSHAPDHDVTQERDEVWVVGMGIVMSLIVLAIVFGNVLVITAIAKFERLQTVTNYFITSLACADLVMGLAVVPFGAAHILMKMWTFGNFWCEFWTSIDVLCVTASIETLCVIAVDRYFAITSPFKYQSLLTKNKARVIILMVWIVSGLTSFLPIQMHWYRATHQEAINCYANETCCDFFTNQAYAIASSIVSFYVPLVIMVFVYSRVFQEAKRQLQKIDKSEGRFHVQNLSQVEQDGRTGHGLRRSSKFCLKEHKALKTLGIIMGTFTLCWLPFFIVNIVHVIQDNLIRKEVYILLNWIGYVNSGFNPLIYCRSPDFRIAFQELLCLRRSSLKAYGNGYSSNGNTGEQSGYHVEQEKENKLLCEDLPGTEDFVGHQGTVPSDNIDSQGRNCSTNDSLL
In short: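 Cells (CHO, stable ADRB2 overexpression) incubated 18-20hr at 37C; compounds added from DMSO; agonist mix (1nM isoproterenol, 100uM IBMX, 25uM Ro-20-1724) added; 0.5hr RT; d2-cAMP and anti-cAMP-cryptate added; 1hr RT; 665/615 nm read.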

[16] = target: Beta-2 adrenergic receptor (Homo sapiens) (UniProt P07550); test: Adrenergic beta2 receptor (ADRB2) small molecule agonists, cell-based qHTS assay (AID 1963593);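 further: CHO cells stably overexpressing human ADRB2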
In short: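 CHO cells stably over-expressing ADRB2 were plated overnight at 37C, then dosed with compounds plus a stimulation mix containing 100uM IBMX and 25uM Ro-20-1724 for 0.5hr at room temperature. cAMP was measured by HTRF competition, 1hr.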

[17] = target: D(2) dopamine receptor (Homo sapiens) (UniProt P14416); test: Dopamine D2 receptor (DRD2) small molecule agonists, cell-based qHTS assay (AID 1963594); further: nearly all actives have a fitted effect of over 35% in size
Sequence of D(2) dopamine receptor (Homo sapiens) (P14416 whole entry, looked up): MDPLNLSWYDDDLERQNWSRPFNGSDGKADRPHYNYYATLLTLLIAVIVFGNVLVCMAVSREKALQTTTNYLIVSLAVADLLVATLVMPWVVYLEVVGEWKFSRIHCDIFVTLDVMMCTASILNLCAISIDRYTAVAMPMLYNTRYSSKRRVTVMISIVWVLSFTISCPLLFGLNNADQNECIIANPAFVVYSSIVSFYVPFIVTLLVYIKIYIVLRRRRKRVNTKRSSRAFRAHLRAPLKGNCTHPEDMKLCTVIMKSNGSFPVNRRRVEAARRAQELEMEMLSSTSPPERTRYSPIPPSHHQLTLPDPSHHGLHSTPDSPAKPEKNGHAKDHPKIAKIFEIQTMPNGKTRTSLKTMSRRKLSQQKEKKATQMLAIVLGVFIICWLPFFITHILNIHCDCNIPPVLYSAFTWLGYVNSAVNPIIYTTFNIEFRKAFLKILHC
In short: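 HEK293 cells stably expressing DRD2 were cultured 24 h at 37 C, then given Ro20-1724 (0.1 mM final) and compounds for 10 min at room temperature. NKH477 (200nM) was then added for 30 min. cAMP was read by HTRF.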

[18] = target: D(2) dopamine receptor (Homo sapiens) (UniProt P14416); test: Dopamine D2 receptor (DRD2) small molecule antagonists, cell-based qHTS assay (AID 1963595; active means well fitted inhibition curve with a large enough effect in the signal ratio in the repeat runs, with a control signal flat; the % refers to the signal ratio; further: potency means the concentration at half of the fitted maximal effect)
In short: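 Human DRD2 antagonist qHTS measuring cAMP by HTRF. The cells are exposed to compound for 10 min, then to NKH477 (200 nM) and quinpirole (12 nM) for 30 min at RT, with Ro20-1724 (0.1 mM) present throughout.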

[19] = target: 5-hydroxytryptamine receptor 2A (Homo sapiens) (UniProt P28223); test: 5-hydroxytryptamine receptor 2A (HTR2A) small molecule antagonists, cell-based qHTS assay (AID 1963586); further: nearly all actives have a fitted effect of over 45% in size; further: potency means the concentration at half of the fitted maximal effect
In short: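 Antagonist-mode intracellular calcium assay: DOI (4 nM) added after 5 min compound pre-incubation at room temperature to dye-loaded HTR2A-CHO cells. Fluorescence followed for 3 min, sampled every second.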

SMILES	Potency [1]	Potency [2]	Potency [3]	Potency [4]	Potency [5]	Potency [6]	Potency [7]	Potency [8]	Potency [9]	Potency [10]	Potency [11]	Potency [12]	Potency [13]	Potency [14]	Potency [15]	Potency [16]	Potency [17]	Potency [18]	Potency [19]
ClC1C(Cl)C(Cl)C(Cl)C(Cl)C1Cl (configuration not stated)	inactive	62.4 µM (active) and inactive	inactive	inactive	inactive	inactive	inactive	inactive	inactive	inactive and 54.9 µM (active)	inactive	inactive	inactive	inactive	inactive	inactive	inactive	inactive	–
Fc1cc(Br)ccc1CBr	inactive	inactive	inactive	inactive	inactive	inactive	inactive	inactive	inactive	inactive	inactive	inactive	inactive	inactive	inactive	–	inactive	inactive	inactive
c1ccc(OP(Oc2ccccc2)Oc2ccccc2)cc1	inactive	inactive	inactive	inactive	inactive	inactive	inactive	inactive	inactive	inactive	inactive	inactive	inactive	inactive	inactive	inactive	inactive	inactive	inactive
COc1ccc(O)c(C(C)(C)C)c1	inactive	68.7 µM (active)	inactive	inactive	inactive	inactive	inactive	inactive	inactive	inactive	inactive	inactive	–	inactive	inactive	inactive	inactive	inactive	23.7 µM (active) and inactive
CCCCCCCCCCCCCl	inactive	inactive	inactive	inactive	–	inactive	inactive	inactive	inactive	inactive	inactive	inactive	inactive	inactive	inactive	–	inactive	inactive	inactive
N#CSCSC#N	14 µM (active) and 21.5 µM (active)	15.2 µM (active)	39.8 µM (active)	inactive	–	26.3 µM (active)	37.2 µM (active)	46.8 µM (active)	–	50.1 µM (active) and 48.5 µM (active)	inactive	–	–	–	–	–	inactive	27.9 µM (active) and 27 µM (active)	inactive
O=P(O)(O)CN(CP(=O)(O)O)CP(=O)(O)O	inactive	inactive	inactive	inactive	inactive	inactive	inactive	inactive	inactive	–	inactive	inactive	inactive	inactive	inactive	–	inactive	inactive	inactive
ClCCOCOCCCl	inactive	inactive	inactive	inactive	inactive	inactive	inactive	inactive	inactive	inactive	inactive	inactive	inactive	inactive	–	–	inactive	inactive	inactive
BrCC(Br)c1ccccc1 (configuration not stated)	inactive	inactive	inactive	inactive	inactive	inactive	inactive	inactive	inactive	inactive	inactive	inactive	inactive	inactive	inactive	–	inactive	inactive	inactive
[N-]=[N+]=[N-]	inactive	inactive	inactive	inactive	inactive	inactive	inactive	inactive	inactive	inactive	inactive	–	inactive	inactive	inactive	inactive	inactive	inactive	inactive
Nc1ccc(Br)cc1	inactive	68.5 µM (active) and inactive	inactive	inactive	inactive	inactive	inactive	inactive	inactive	inactive	–	inactive	inactive	inactive	inactive	inactive	inactive	inactive	inactive
C[C@]1(O)CC[C@H]2[C@@H]3CCC4=CC(=O)CC[C@]4(C)[C@@]3(F)[C@@H](O)C[C@@]21C	inactive	inactive	inactive	inactive	inactive	inactive	inactive	inactive	inactive	inactive	inactive	–	inactive	inactive	–	–	inactive	inactive	inactive
C[N+]1(C)CCCCC1	inactive	inactive	inactive	inactive	inactive	inactive	inactive	inactive	inactive	inactive	inactive	–	inactive	inactive	inactive	inactive	inactive	inactive	–
Oc1ccc(Cl)cc1Cl	inactive	inactive	inactive	inactive	inactive	inactive	inactive	inactive	inactive	inactive	inactive	inactive	inactive	inactive	inactive	inactive	inactive	inactive	inactive
